Laboratory results from PubChem BioAssay (NCI).
Compounds without any hit were thinned out: in the full panel of roughly 79,000, 15% have a hit. The source made the active and inactive calls. No stated cut-off is given here; in the data, active means growth inhibition above about 70%; inactive means the rest.

Test: NCI Yeast Anticancer Drug Screen. Data for the mlh1 rad18 strain (AID 175)
Conditions: S. cerevisiae mlh1 rad18 strain growth inhibition; at 50.0 µM; hits give high values
Method in brief: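 In this whole-cell yeast screen, a strain with altered DNA damage repair is challenged with compound, and its growth is measured against matched vehicle-treated controls.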

| Structure (SMILES) | growth inhibition |
| --- | --- |
| COc1ccc(C[C@H](N)C(=O)NC2C(CO)OC(n3cnc4c(N(C)C)ncnc43)C2O)cc1 (stereo not given in full) | -17.3% (inactive) |
| CC(=O)OC/C=C(\C)CC(/C=C(C)/C=C/C1=C(C)CCCC1(C)C)S(=O)(=O)c1ccccc1 (stereo not given) | -5.15% (inactive) |
| O=C(N/N=C\c1cc(=O)[nH]c(=O)[nH]1)c1ccccc1 | 2.9% (inactive) |
| Cc1[nH]ccc2c3ccc(=O)cc3n(S(=O)(=O)O)c12 | -7.25% (inactive) |
| CCCCNC(=O)NC/C(Br)=C/Br | -5.2% (inactive) |
